# Experimental data published in the supplement of paper PMC8728848.
# About 410 targets per protein were measured; listed, in parts, are those with the strongest signals and a random draw of the rest.
# Key:
# Assay in all cases: glycan array binding signal (z-score within array); higher = stronger binding
# Settings in all cases: glycan notation: IUPAC condensed, linker removed
# [1] = molecular target: Fuc(a1-2)[Gal(a1-3)]Gal(b1-4)Glc
# Method in brief: (§1)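 Glycan array binding is given as a within-array Z-score, which can be read as non-binding when negative. The arrays, 3228 of them, came from the Consortium for Functional Glycomics database and were retained only where the protein sequence was available. Z-scores were averaged across arrays of the same protein sequence at different concentrations or buffers and across linkers.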
# [2] = molecular target: Fuc(a1-2)[Gal(a1-3)]Gal(b1-4)[Fuc(a1-3)]GlcNAc
# Method in brief: as §1
# [3] = molecular target: Fuc(a1-2)[GalNAc(a1-3)]Gal
# Method in brief: as §1
# [4] = molecular target: Fuc(a1-2)[GalNAc(a1-3)]Gal(b1-3)GlcNAc
# Method in brief: as §1
# [5] = molecular target: Fuc(a1-3)[Gal(b1-4)]GlcNAc(b1-2)Man(a1-6)[Gal(b1-4)GlcNAc(b1-2)Man(a1-3)]Man(b1-4)GlcNAc(b1-4)GlcNAc
# Method in brief: as §1
# [6] = molecular target: Fuc(a1-3)[Gal(b1-4)]GlcNAc(b1-3)Gal(b1-3)[Fuc(a1-4)]GlcNAc
# Method in brief: as §1
# [7] = molecular target: Fuc(a1-3)[Gal(b1-4)]GlcNAc6S
# Method in brief: as §1
# [8] = molecular target: Fuc(b1-3)GlcNAc
# Method in brief: as §1
# [9] = molecular target: Gal(a1-3)Gal(b1-3)GlcNAc
# Method in brief: as §1
# [10] = molecular target: Gal(a1-3)Gal(b1-4)GlcNAc
# Method in brief: as §1
# [11] = molecular target: Gal(b1-2)Gal
# Method in brief: as §1
# [12] = molecular target: Gal(b1-3)Gal
# Method in brief: as §1
# [13] = molecular target: Gal(b1-3)GlcNAc
# Method in brief: as §1
# [14] = molecular target: Gal(b1-3)GlcNAc(b1-2)Man(a1-3)[Gal(b1-3)GlcNAc(b1-2)Man(a1-6)]Man(b1-4)GlcNAc(b1-4)GlcNAc
# Method in brief: as §1
# [15] = molecular target: Gal(b1-4)GlcNAc(b1-3)Gal(b1-4)Glc
# Method in brief: as §1
# [16] = molecular target: Gal3S(b1-3)[Fuc(a1-4)]GlcNAc
# Method in brief: as §1
# [17] = molecular target: Gal6S(b1-4)Glc
# Method in brief: as §1
# [18] = molecular target: GalNAc(a1-3)GalNAc
# Method in brief: as §1
# [19] = molecular target: GlcNAc(b1-3)GalNAc
# Method in brief: as §1
# [20] = molecular target: GlcNAc(b1-3)[GlcNAc(b1-6)]Gal(b1-4)GlcNAc
# Method in brief: as §1
# [21] = molecular target: GlcNAc(b1-6)Gal(b1-4)GlcNAc
# Method in brief: as §1
# [22] = molecular target: Neu5Ac(a2-3)Gal(b1-3)GalNAc(b1-3)Gal(b1-4)GlcNAc
# Method in brief: as §1
# [23] = molecular target: Neu5Ac(a2-3)Gal(b1-3)GlcNAc
# Method in brief: as §1
# [24] = molecular target: Neu5Ac(a2-3)Gal(b1-3)GlcNAc(b1-3)Gal(b1-3)GlcNAc
# Method in brief: as §1
# [25] = molecular target: Neu5Ac(a2-3)Gal(b1-3)[Fuc(a1-4)]GlcNAc(b1-3)Gal(b1-4)[Fuc(a1-3)]GlcNAc
# Method in brief: as §1
# [26] = molecular target: Neu5Ac(a2-3)Gal(b1-3)[Neu5Ac(a2-3)Gal(b1-4)]GlcNAc
# Method in brief: as §1
# [27] = molecular target: Neu5Ac(a2-3)Gal(b1-3)[Neu5Ac(a2-6)]GalNAc
# Method in brief: as §1
# [28] = molecular target: Neu5Ac(a2-3)Gal(b1-4)GlcNAc6S
# Method in brief: as §1
# [29] = molecular target: Neu5Ac(a2-3)Gal(b1-4)[Fuc(a1-3)]GlcNAc(b1-3)Gal
# Method in brief: as §1
# [30] = molecular target: Neu5Ac(a2-3)Gal(b1-4)[Fuc(a1-3)]GlcNAc6S
# Method in brief: as §1
# [31] = molecular target: Neu5Ac(a2-3)GalNAc(b1-4)GlcNAc
# Method in brief: as §1
# [32] = molecular target: Neu5Ac(a2-6)Gal(b1-4)GlcNAc(b1-2)Man(a1-3)[GlcNAc(b1-2)Man(b1-4)GlcNAc(b1-2)Man(a1-6)]Man(b1-4)GlcNAc(b1-4)GlcNAc
# Method in brief: as §1
# [33] = molecular target: Neu5Ac(a2-6)GalNAc(b1-4)GlcNAc
# Method in brief: as §1
# [34] = molecular target: Neu5Gc(a2-3)Gal(b1-3)[Fuc(a1-4)]GlcNAc
# Method in brief: as §1
# [35] = molecular target: Neu5Gc(b2-6)Gal(b1-4)GlcNAc
# Method in brief: as §1
binder,measurement,setting,value
"MCL (Mus musculus), Q9Z2H6 (protein) MWLEESQMKSKGTRHPQLIPCVFAVVSISFLSACFISTCLVTHHYFLRWTRGSVVKLSDYHTRVTCIREEPQPGATGGTWTCCPVSWRAFQSNCYFPLNDNQTWHESERNCSGMSSHLVTINTEAEQNFVTQLLDKRFSYFLGLADENVEGQWQWVDKTPFNPHTVFWEKGESNDFMEEDCVVLVHVHEKWVWNDFPCHFEVRRICKLPGITFNWKPSK",glycan array binding signal (z-score),[1],-0.321
same,glycan array binding signal (z-score),[2],0.241
same,glycan array binding signal (z-score),[3],-0.254
same,glycan array binding signal (z-score),[4],0.999
same,glycan array binding signal (z-score),[5],5.26
same,glycan array binding signal (z-score),[6],0.601
same,glycan array binding signal (z-score),[7],-0.78
same,glycan array binding signal (z-score),[8],-0.475
same,glycan array binding signal (z-score),[9],2.63
same,glycan array binding signal (z-score),[10],3.06
same,glycan array binding signal (z-score),[11],-0.362
same,glycan array binding signal (z-score),[12],-0.472
same,glycan array binding signal (z-score),[13],0.168
same,glycan array binding signal (z-score),[14],-0.92
same,glycan array binding signal (z-score),[15],0.482
same,glycan array binding signal (z-score),[16],0.263
same,glycan array binding signal (z-score),[17],0.143
same,glycan array binding signal (z-score),[18],-0.708
same,glycan array binding signal (z-score),[19],0.005
same,glycan array binding signal (z-score),[20],-0.357
same,glycan array binding signal (z-score),[21],-0.735
same,glycan array binding signal (z-score),[22],-0.471
same,glycan array binding signal (z-score),[23],0.527
same,glycan array binding signal (z-score),[24],0.595
same,glycan array binding signal (z-score),[25],-0.245
same,glycan array binding signal (z-score),[26],2.08
same,glycan array binding signal (z-score),[27],0.696
same,glycan array binding signal (z-score),[28],-0.011
same,glycan array binding signal (z-score),[29],-0.251
same,glycan array binding signal (z-score),[30],0.138
same,glycan array binding signal (z-score),[31],-1.14
same,glycan array binding signal (z-score),[32],2.17
same,glycan array binding signal (z-score),[33],-0.814
same,glycan array binding signal (z-score),[34],-0.827
same,glycan array binding signal (z-score),[35],0.767
